This note sets out measurements from article PMC12864922, “TDP-43 directly inhibits mRNA accumulation in neurites through modulation of mRNA stability”.

Whole data set: some 9,900 sequences, median “r (bound/input frequency ratio)” near 0.7, cut for the highest 2% near 6.5. Only a selection was taken, and the highest values are over-represented in it overall.

B1: ENSMUSG00000029636.442|Wasf3 (ssRNA)
RNA: GGGAGUUCUACAGUCCGACGAUCGCUUCGAUAUCCGCAUGCUAGGUUGAGUGGGUGGAUUCAUGAUGGAUGGAUGGAUGGAUGGAUGGAUGGAUGGAUGGAUGAGUGGAUGGAUAAUAGGUUGAUGGGUGGAUAGGUAGAUGAGUGAAUAGAUAGAUAUAGAUCAGUGGGAGGAUUGGAAAGUAGGUGAAUGAAUGGAUGGCAGAUAGAUGGAUCAAUUACAGAUGGAUGGAUGCAUGGAAUAGAUAGGUGGAUGGGUGGUGGCUAGAAGGUGCCUGAGUCUGCACAUCACUGCACUGAGAAGCUCUUGCGGUCGCACUAGUGUGGAAUUCUCGGGUGUCAAGG
B2: ENSMUSG00000029636.449|Wasf3 (ssRNA)
RNA: GGGAGUUCUACAGUCCGACGAUCGCUUCGAUAUCCGCAUGCUAUGGAUGGAUGGAUGGAUGAGUGGAUGGAUAAUAGGUUGAUGGGUGGAUAGGUAGAUGAGUGAAUAGAUAGAUAUAGAUCAGUGGGAGGAUUGGAAAGUAGGUGAAUGAAUGGAUGGCAGAUAGAUGGAUCAAUUACAGAUGGAUGGAUGCAUGGAAUAGAUAGGUGGAUGGGUGGUGGCUAGAAGGUGCCUGAGUCUGCACAUCACUGCACUGAGAAGGCAAAUGAGUACAUUAUACUAUUAGCACCAAACCCCAAGCUUCUCUUGCGGUCGCACUAGUGUGGAAUUCUCGGGUGUCAAGG
B3: ENSMUSG00000029636.439|Wasf3 (ssRNA)
RNA: GGGAGUUCUACAGUCCGACGAUCGCUUCGAUAUCCGCAUGCUAGGAUGAUAGGUGGUGGAUGGUUGAGUGGGUGGAUUCAUGAUGGAUGGAUGGAUGGAUGGAUGGAUGGAUGGAUGGAUGAGUGGAUGGAUAAUAGGUUGAUGGGUGGAUAGGUAGAUGAGUGAAUAGAUAGAUAUAGAUCAGUGGGAGGAUUGGAAAGUAGGUGAAUGAAUGGAUGGCAGAUAGAUGGAUCAAUUACAGAUGGAUGGAUGCAUGGAAUAGAUAGGUGGAUGGGUGGUGGCUAGAAGGUGCCUGAGUCUGCACUCUUGCGGUCGCACUAGUGUGGAAUUCUCGGGUGUCAAGG
B4: ENSMUSG00000029636.446|Wasf3 (ssRNA)
RNA: GGGAGUUCUACAGUCCGACGAUCGCUUCGAUAUCCGCAUGCUAGAUGGAUGGAUGGAUGGAUGGAUGGAUGGAUGGAUGAGUGGAUGGAUAAUAGGUUGAUGGGUGGAUAGGUAGAUGAGUGAAUAGAUAGAUAUAGAUCAGUGGGAGGAUUGGAAAGUAGGUGAAUGAAUGGAUGGCAGAUAGAUGGAUCAAUUACAGAUGGAUGGAUGCAUGGAAUAGAUAGGUGGAUGGGUGGUGGCUAGAAGGUGCCUGAGUCUGCACAUCACUGCACUGAGAAGGCAAAUGAGUACAUUAUACUAUUACUCUUGCGGUCGCACUAGUGUGGAAUUCUCGGGUGUCAAGG
B5: ENSMUSG00000029636.451|Wasf3 (ssRNA)
RNA: GGGAGUUCUACAGUCCGACGAUCGCUUCGAUAUCCGCAUGCUAUGGAUGAGUGGAUGGAUAAUAGGUUGAUGGGUGGAUAGGUAGAUGAGUGAAUAGAUAGAUAUAGAUCAGUGGGAGGAUUGGAAAGUAGGUGAAUGAAUGGAUGGCAGAUAGAUGGAUCAAUUACAGAUGGAUGGAUGCAUGGAAUAGAUAGGUGGAUGGGUGGUGGCUAGAAGGUGCCUGAGUCUGCACAUCACUGCACUGAGAAGGCAAAUGAGUACAUUAUACUAUUAGCACCAAACCCCAAGCUUCAGUAUUUAGAUCUCUUGCGGUCGCACUAGUGUGGAAUUCUCGGGUGUCAAGG
B6: ENSMUSG00000029636.445|Wasf3 (ssRNA)
RNA: GGGAGUUCUACAGUCCGACGAUCGCUUCGAUAUCCGCAUGCUAAUGAUGGAUGGAUGGAUGGAUGGAUGGAUGGAUGGAUGGAUGAGUGGAUGGAUAAUAGGUUGAUGGGUGGAUAGGUAGAUGAGUGAAUAGAUAGAUAUAGAUCAGUGGGAGGAUUGGAAAGUAGGUGAAUGAAUGGAUGGCAGAUAGAUGGAUCAAUUACAGAUGGAUGGAUGCAUGGAAUAGAUAGGUGGAUGGGUGGUGGCUAGAAGGUGCCUGAGUCUGCACAUCACUGCACUGAGAAGGCAAAUGAGUACAUUAUACUCUUGCGGUCGCACUAGUGUGGAAUUCUCGGGUGUCAAGG
B7: ENSMUSG00000029636.443|Wasf3 (ssRNA)
RNA: GGGAGUUCUACAGUCCGACGAUCGCUUCGAUAUCCGCAUGCUAGUGGGUGGAUUCAUGAUGGAUGGAUGGAUGGAUGGAUGGAUGGAUGGAUGGAUGAGUGGAUGGAUAAUAGGUUGAUGGGUGGAUAGGUAGAUGAGUGAAUAGAUAGAUAUAGAUCAGUGGGAGGAUUGGAAAGUAGGUGAAUGAAUGGAUGGCAGAUAGAUGGAUCAAUUACAGAUGGAUGGAUGCAUGGAAUAGAUAGGUGGAUGGGUGGUGGCUAGAAGGUGCCUGAGUCUGCACAUCACUGCACUGAGAAGGCAAAUCUCUUGCGGUCGCACUAGUGUGGAAUUCUCGGGUGUCAAGG
B8: ENSMUSG00000029636.444|Wasf3 (ssRNA)
RNA: GGGAGUUCUACAGUCCGACGAUCGCUUCGAUAUCCGCAUGCUAGGAUUCAUGAUGGAUGGAUGGAUGGAUGGAUGGAUGGAUGGAUGGAUGAGUGGAUGGAUAAUAGGUUGAUGGGUGGAUAGGUAGAUGAGUGAAUAGAUAGAUAUAGAUCAGUGGGAGGAUUGGAAAGUAGGUGAAUGAAUGGAUGGCAGAUAGAUGGAUCAAUUACAGAUGGAUGGAUGCAUGGAAUAGAUAGGUGGAUGGGUGGUGGCUAGAAGGUGCCUGAGUCUGCACAUCACUGCACUGAGAAGGCAAAUGAGUACCUCUUGCGGUCGCACUAGUGUGGAAUUCUCGGGUGUCAAGG
B9: ENSMUSG00000029636.440|Wasf3 (ssRNA)
RNA: GGGAGUUCUACAGUCCGACGAUCGCUUCGAUAUCCGCAUGCUAUAGGUGGUGGAUGGUUGAGUGGGUGGAUUCAUGAUGGAUGGAUGGAUGGAUGGAUGGAUGGAUGGAUGGAUGAGUGGAUGGAUAAUAGGUUGAUGGGUGGAUAGGUAGAUGAGUGAAUAGAUAGAUAUAGAUCAGUGGGAGGAUUGGAAAGUAGGUGAAUGAAUGGAUGGCAGAUAGAUGGAUCAAUUACAGAUGGAUGGAUGCAUGGAAUAGAUAGGUGGAUGGGUGGUGGCUAGAAGGUGCCUGAGUCUGCACAUCACCUCUUGCGGUCGCACUAGUGUGGAAUUCUCGGGUGUCAAGG
B10: ENSMUSG00000029636.438|Wasf3 (ssRNA)
RNA: GGGAGUUCUACAGUCCGACGAUCGCUUCGAUAUCCGCAUGCUAGUGAAUGGAUGAUAGGUGGUGGAUGGUUGAGUGGGUGGAUUCAUGAUGGAUGGAUGGAUGGAUGGAUGGAUGGAUGGAUGGAUGAGUGGAUGGAUAAUAGGUUGAUGGGUGGAUAGGUAGAUGAGUGAAUAGAUAGAUAUAGAUCAGUGGGAGGAUUGGAAAGUAGGUGAAUGAAUGGAUGGCAGAUAGAUGGAUCAAUUACAGAUGGAUGGAUGCAUGGAAUAGAUAGGUGGAUGGGUGGUGGCUAGAAGGUGCCUGAGCUCUUGCGGUCGCACUAGUGUGGAAUUCUCGGGUGUCAAGG

Sequence of TDP-43 (Q13148 whole entry): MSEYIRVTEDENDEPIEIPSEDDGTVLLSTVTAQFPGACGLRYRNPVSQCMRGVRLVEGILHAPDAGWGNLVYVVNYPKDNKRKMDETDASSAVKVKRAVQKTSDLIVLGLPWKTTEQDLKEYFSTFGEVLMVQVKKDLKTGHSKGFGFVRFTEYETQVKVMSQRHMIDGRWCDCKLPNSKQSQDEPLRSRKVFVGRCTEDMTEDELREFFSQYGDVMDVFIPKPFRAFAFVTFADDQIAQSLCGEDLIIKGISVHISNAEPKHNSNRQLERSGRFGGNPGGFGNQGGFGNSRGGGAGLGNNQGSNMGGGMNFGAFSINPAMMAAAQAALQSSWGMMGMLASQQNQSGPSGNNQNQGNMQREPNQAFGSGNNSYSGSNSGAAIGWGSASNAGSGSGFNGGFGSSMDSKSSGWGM

The experiment has as its target TDP-43 (Homo sapiens, UniProt Q13148 1-414). Description: RNA Bind-n-Seq with designed 260-mer pool; 25 mM Tris-HCl, 150 mM KCl, 3 mM MgCl2, BSA (printed 500 mg/mL), 20 units/mL SUPERase IN; pH not stated; 500 nM RNA pool, 1 h, 4 C; TDP-43 5, 50, 500 nM; high values mean tight binding. Particulars: protein: recombinant; tags: SBP (GST cleaved off with PreScission; pGEX-GST-SBP). In a few lines:
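Recombinant SBP-tagged TDP-43 at 5, 50 or 500 nM was captured on streptavidin beads, then incubated 1 h at 4 °C with 500 nM of an in vitro-transcribed 260-nt 3′ UTR oligo pool in 25 mM Tris-HCl, 150 mM KCl, 3 mM MgCl2, BSA and SUPERase IN. Bound RNA was washed, eluted with biotin, reverse transcribed, PCR-amplified and sequenced. Binding is R, each oligo's mapped-read-normalized abundance in the bound sample divided by its abundance in input. Duplicates used two independent protein batches.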
As for B1, the binding signal was 5.86 R (bound/input frequency ratio).

Take B2: the binding signal is 6.51 R (bound/input frequency ratio).

For B3, the binding signal was 5.9 R (bound/input frequency ratio).

For the molecule B4, the binding signal is 4.56 R (bound/input frequency ratio).

In the case of B5, the binding signal is 4.65 R (bound/input frequency ratio).

Turning to B6, the binding signal was 5.13 R (bound/input frequency ratio).

Turning to B7, the binding signal was 5.07 R (bound/input frequency ratio).

Take B8: the binding signal is 4.6 R (bound/input frequency ratio).

For B9, the binding signal was 7.49 R (bound/input frequency ratio).

Take B10: the binding signal was 8.37 R (bound/input frequency ratio).
